NS1 function inh – qHTS Assay for Inhibitors of Influenza NS1 Protein Function; Potency, µM (top dose mostly 46.1 µM); 270,000 tested, 0.4% active; calls by dose curve; note: actives are rising curves; nearly all actives have a fitted effect of over 50% in size
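Growth recovery, yeast-based: influenza A NS1 expressed in S. cerevisiae causes slow growth, and suppressors are detected by OD600. The parent strain without NS1 is used as positive control.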
Pf growth 96h – Primary qHTS for delayed death inhibitors of the malarial parasite plastid, 96 hour incubation; P. falciparum luciferase reporter growth, 96 h; Potency, µM (highest dose often 28.7 µM), actives largely listed as inhibitors; 320,000 tested, 6.9% active
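Delayed-death screen, second-generation endpoint: infected erythrocytes, 2% hematocrit, 0.05% parasitemia final; 96 hours at 37 C, 5% CO2; luciferase detection reagent; luminescence decrease equals reduced growth.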
Shiga toxin inh – A qHTS for Small Molecule Inhibitors of Shiga Toxin; Vero cells, Shiga toxin protein synthesis inhibition reporter; inhibition, % at 38.7 µM; 290,000 tested, 9.2% active; in the data active = inhibition mostly above about 28%, no sharp cut-off; inactive = mostly below about 43%
SARS PLpro yeast – qHTS of Yeast-based Assay for SARS-CoV PLP; Potency, µM (titrated, usually from 32.9 µM), usual class: activators; AID 485353, 2010; 330,000 tested, 0.19% active; S. cerevisiae expressing SARS-CoV PLpro, growth rescue; calls by dose curve; note: nearly all actives have a fitted effect of over 55% in size
Pf growth 48h – Primary qHTS for delayed death inhibitors of the malarial parasite plastid, 48 hour incubation. Potency, µM (doses to about 28.7 µM), actives largely listed as inhibitors. P. falciparum luciferase growth in erythrocytes, 48 h. 310,000 tested, 5.9% active
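Growth was read as firefly luciferase luminescence after a 48 h, 37 C, 5% CO2 exposure of compounds to reporter-bearing P. falciparum cultures (0.1% parasitemia, 2% hematocrit final) in Albumax-supplemented RPMI 1640.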
Cycloheximide cs – Cycloheximide Counterscreen for Small Molecule Inhibitors of Shiga Toxin | max response, % | 300,000 tested, 12% active | cell reporter, cycloheximide protein synthesis inhibition counterscreen; in the data active = max response mostly above about 13%, no sharp cut-off; inactive = mostly below about 14%; note: read at 38.3 µM for the half of the compounds with a filed dose
Large screens that a line does not name were inactive. A selection: hits, their analogues and other compounds. The true share with any hit is near 21%. Unless noted, calls come from the whole dose curve; as a rule, active = well fitted inhibition curve with a large enough effect; inconclusive = small, poorly fitted or top-dose-only effect, or another doubt; inactive = no such curve, though single readings can be large or run the other way.

COc1cc(/C=C2\C(=N)N3N=C(S(C)(=O)=O)SC3=NC2=O)ccc1OS(=O)(=O)c1ccccc1	Pf growth 96h inconclusive
O=C(CCN1C(=O)c2ccccc2C1=O)Nc1ccc(-c2nc3ccccc3o2)cc1	Shiga toxin inh 82.8, Cycloheximide cs 18.5 (no result: Pf growth 96h)
O=C(OCc1ccc(Cl)cc1)c1ccccc1C(=O)c1ccccc1	Cycloheximide cs 21.4
CCCC[C@@H](C=O)NC(=O)[C@H](CC(C)C)NC(=O)[C@H](CC(C)C)NC(C)=O	Shiga toxin inh 77, Cycloheximide cs 42 (no result: NS1 function inh, Pf growth 96h, SARS PLpro yeast, Pf growth 48h)
COc1ccccc1CCC(=O)Nc1ccc2c(c1)CN(Cc1ccc(CO)o1)CC2	Pf growth 96h inconclusive, Pf growth 48h 13.1µM
Cc1c(CN2CCC(n3nccc3NC(=O)C3CCOC3)CC2)[nH]c2ccccc12 (stereo not drawn)	none
Cc1cc(NC(=S)Nc2ccc(C)c(Cl)c2)n[nH]1	Shiga toxin inh 133, Cycloheximide cs 68
COc1ccc(N(CC(=O)Nc2ccc(S(=O)(=O)N3CCOCC3)cc2)S(=O)(=O)c2ccc(F)cc2)cc1	Pf growth 48h 13µM
COc1ccc(NC(=O)n2ncc3cc(Cl)ccc32)cc1OC	Shiga toxin inh 56, Cycloheximide cs 47
O=C(c1ccc(OC2CCN(Cc3ccccn3)CC2)cc1)N1CCCC(O)C1 (stereo not drawn)	Pf growth 96h inconclusive
O=C(Nc1ccc(N2CCCC2)c(Cl)c1)c1ccccc1[N+](=O)[O-]	Pf growth 96h inconclusive, Cycloheximide cs 27
Cc1ccc(C(=O)Nc2ccc(N3CCOCC3)nc2)cc1	Shiga toxin inh 75.4, Cycloheximide cs 20.1
O=C(C[n+]1ccc(-c2nnc3n2CCC3)cc1)c1ccc(Cl)cc1	none
Cc1cc(C)c2cc(C(=O)Nc3ccc(C)c(F)c3)[nH]c2c1	Pf growth 96h inconclusive, Pf growth 48h 11.7µM
O=C(CSc1nnnn1-c1ccc2c(c1)OCO2)NCc1cccs1	Shiga toxin inh active, Cycloheximide cs 27 (no result: Pf growth 96h)
Cc1cc(NC(=O)c2cc(-c3ccccc3)on2)no1	none
CC(C)(Oc1ccc(CCNC(=O)c2ccc(-c3ccc(Cl)cc3)o2)cc1)C(=O)O	Pf growth 96h inconclusive
O=C1c2ccccc2NC(c2ccccn2)N1c1ccc(Cl)cc1 (stereo not drawn)	Shiga toxin inh 71.3, Cycloheximide cs 30.9
CCN(CC)CCn1c(=N)n(CC(O)COc2ccccc2)c2ccccc21 (stereo not drawn)	Pf growth 96h 2.3µM, Pf growth 48h 3.3µM
O=C(COC(=O)c1ccccc1-c1ccccc1[N+](=O)[O-])c1ccccc1	Pf growth 96h inconclusive, Pf growth 48h inconclusive, Cycloheximide cs 22
COC(=O)c1ccn(Cc2ccccc2Cl)n1	Pf growth 96h inconclusive, Shiga toxin inh 63, Cycloheximide cs 44 (no result: NS1 function inh)
COc1cc(OC)cc(C(=O)NNC(=O)c2ccc(S(=O)(=O)N(C)c3ccccc3OC)cc2)c1	Pf growth 96h 0.0828µM
COc1ccc(NC(=O)Nc2cccc([N+](=O)[O-])c2)cc1Cl	Pf growth 48h 6.57µM, Cycloheximide cs 30.2
O=C(Cc1cnc2ncnn2c1)N1CCc2c([nH]c3ccccc23)C1c1ccccn1 (stereo not drawn)	none
COCCC(=O)Nc1ccc2c(c1)CN(C(=O)c1ccc(CSC)o1)CC2	Pf growth 96h 13.1µM, Pf growth 48h inconclusive
CCCS(=O)(=O)N1CCCC(C(=O)Oc2ccc(C)c(C)c2)C1 (stereo not drawn)	none
S=C(Nc1ccccc1)N1CCc2ccccc21	Pf growth 96h inconclusive, Cycloheximide cs 14 (no result: Shiga toxin inh)
COc1ccc(S(=O)(=O)N2CCCCCC2)cc1C(=O)Nc1ccc(C)cn1	Pf growth 48h inconclusive (no result: NS1 function inh, Shiga toxin inh, Cycloheximide cs)
COc1ccc(-n2nnnc2CNC(=O)c2ccc3c(c2)OCO3)cc1	none (no result: NS1 function inh, Shiga toxin inh, Cycloheximide cs)
Cc1ccc(CNC(=O)c2ccc[nH]2)cc1	none
O=C(Nc1ccc(Br)cc1)c1cnc[nH]1	Pf growth 96h inconclusive, Shiga toxin inh 64, Cycloheximide cs 39 (no result: Pf growth 48h)
O=C(NCc1cccc2[nH]ccc12)C1CCC(=O)N(CCc2ccc(Cl)cc2)C1 (stereo not drawn)	none
Cc1nn(-c2ccccc2)c(C)c1C(=O)OCC(=O)N(C)C1CCS(=O)(=O)C1 (stereo not drawn)	Shiga toxin inh 61, Cycloheximide cs 33 (no result: NS1 function inh)
Cc1ccc(S(=O)(=O)N2CCOCC2)cc1NC(=O)CNc1ccccc1N1CCCC1=O	Pf growth 96h inconclusive, Pf growth 48h 9.3µM (no result: NS1 function inh, Shiga toxin inh, Cycloheximide cs)
CC1CCC(NC(=O)Nc2cccs2)CC1 (stereo not drawn)	Shiga toxin inh 43.9, Cycloheximide cs 24.0 (no result: Pf growth 96h, Pf growth 48h)
Cc1cc2c(cc1[N+](=O)[O-])NC(CNC(C)C)CC2 (stereo not drawn)	Pf growth 96h inconclusive, Pf growth 48h inconclusive
Cn1c2ccccc2c(=O)c2c(=O)n(-c3ccc(F)cc3)c(-c3cccs3)nc21	Pf growth 96h 5.2µM, Pf growth 48h inconclusive
COc1ccc(S(=O)(=O)N2CCCCCC2)cc1C(=O)Nc1ccccn1	Pf growth 96h inconclusive
Nc1cc(-c2ccc(Br)cc2)[nH]n1	NS1 function inh inconclusive, Pf growth 96h 1.9µM, Cycloheximide cs 11
COc1ccccc1OCc1nc2ccccc2[nH]1	Shiga toxin inh 51, Cycloheximide cs 52 (no result: Pf growth 96h)
C[C@H](CO)N1C[C@H](C)[C@@H](CN(C)C(=O)NC2CCCCC2)Oc2ccc(NC(=O)CCC(F)(F)F)cc2C1=O	none (no result: NS1 function inh, Pf growth 96h, Shiga toxin inh, Pf growth 48h, Cycloheximide cs)
CCOC(=O)c1cnc(SC)nc1Sc1ccccc1	none (no result: Pf growth 96h)
O=C(O)c1cc(N=Cc2ccccc2O)cc(C(=O)O)c1	none (no result: Pf growth 96h, Shiga toxin inh, SARS PLpro yeast, Pf growth 48h, Cycloheximide cs)
N#Cc1ccc(CN2CCN(CC(=O)NCCc3ccc(Cl)cc3Cl)CC2)cc1	none
COc1ccccc1NC(=O)CSc1ccc(-c2ccc(-n3ccnc3)cc2)nn1	Pf growth 96h inconclusive, Pf growth 48h 12µM (no result: NS1 function inh, Shiga toxin inh, SARS PLpro yeast, Cycloheximide cs)
Cc1cc(C(=O)Nc2ccccc2Cc2ccccc2)no1	none
Nc1cc(-c2ccccc2)nn1S(=O)(=O)c1ccc(F)cc1	Pf growth 96h 10µM (no result: Pf growth 48h)
O=C(/C=C/c1ccco1)N1CCN(c2ccc(F)cc2)CC1	Pf growth 96h inconclusive, Pf growth 48h inconclusive
Cc1ccc(-n2cc(-c3ccccc3)c3c(NN4CCOCC4)ncnc32)cc1	none
O=C(CN1CCC(c2nc3ccccc3s2)CC1)NCc1cccs1	Pf growth 96h inconclusive, Shiga toxin inh 33, Cycloheximide cs 26
CCc1ccc(CN(C)CC(=O)Nc2ccc(S(=O)(=O)N3CCOCC3)cc2)cc1	Pf growth 96h inconclusive, Pf growth 48h 10µM (no result: NS1 function inh, Shiga toxin inh, Cycloheximide cs)
Cc1ccsc1C(=O)N1CCC(CO)(Cc2ccccc2)CC1	none
COc1ccc(-c2nnc(SCC#N)o2)cc1	Cycloheximide cs 15
C=CCN(c1ccccc1OC)S(=O)(=O)c1cccc(C(=O)Nc2nnc(C3CC3)s2)c1	Pf growth 96h 9.3µM, Pf growth 48h 10µM (no result: NS1 function inh, Shiga toxin inh, Cycloheximide cs)
NS(=O)(=O)c1ccc(CCNc2nc(CN3CCCCC3)nc3sc4c(c23)CCC4)cc1	Pf growth 96h 6.57µM, Pf growth 48h 11.7µM
CCn1c(C)nc2cc(C(=O)n3cc(C(=O)c4cc(F)ccc4O)cn3)ccc21	Pf growth 96h 0.83µM
O=C(CSC1=NS(=O)(=O)c2ccccc2N1)Nc1nccs1	Pf growth 48h inconclusive (no result: NS1 function inh, Shiga toxin inh, Cycloheximide cs)
Cc1ccc(S(=O)(=O)N2CCN(C(=S)NCCc3ccccc3)CC2)cc1	Pf growth 96h 7.4µM, Pf growth 48h inconclusive (no result: NS1 function inh)

Screens: PubChem, National Center for Advancing Translational Sciences (NCATS)
